Source: PubChem (several laboratories)
PfM18AAP inh-1 = blocks P. falciparum M18 aspartyl aminopeptidase; recombinant PfM18AAP, H-Glu-NHMec fluorogenic cleavage; inhibition, % at 7.35 µM; hit rate 1.2% among 290,000;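 active = inhibition above the campaign mean inhibition over all tested compounds plus 3 SD, cut at about 28% in these data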
UHRF1 MBD2 ctr = UHRF1 methyl-DNA binding inhibition. inhibition, % at 4.4 µM. hit rate 0.75% among 370,000. Q96T88. UHRF1 binding to methylated oligo, TR-FRET; in the data active = inhibition above about 21%;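 note: UHRF1 SRA domain binding a hemimethylated CpG hairpin DNA probe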
MBD2 inh = inhibitors of human MBD2 binding to methylated oligonucleotide | TR-FRET | inhibition, % at 4.4 µM | hit rate 0.31% among 370,000 | Q9UBB5; in the data active = inhibition above about 13%
PRMT1 FP inh = PRMT1 (human) inhibition, primary screen; Q99873; recombinant PRMT1, activity-based probe fluorescence polarization; inhibition, % at 2.79 µM; hit rate 1.3% among 370,000;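 active = inhibition above about 21% made by adding two undisclosed values, limit read from the data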
PfG6PD inh = PfG6PD (Plasmodium falciparum) enzyme inhibition | PfGluPho enzyme, NADPH resazurin-diaphorase fluorescence | inhibition, % at 20 µM | hit rate 0.78% among 350,000 | AID 504690;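 active = inhibition reaching at least a set limit at 20 µM in the primary screen, cut at about 59% in these data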
PfM18AAP inh-2 = PfM18AAP inhibition, confirmation; shares compounds with PfM18AAP inh-1; recombinant PfM18AAP, H-Glu-NHMec fluorogenic cleavage; inhibition, % at 7.35 µM; hit rate 28% among 2,400; AID 2170;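 active = mean inhibition over replicate wells above the hit cutoff set for the earlier primary screen, cut at about 29% in these data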
CTSL1 counter = counter-screen for PFM18AAP inhibitors: confirmation of human cathepsin L inhibitors; 2,400 tested, under 10 active; inhibition, % at 5.96 µM; shares compounds with PfM18AAP inh-1; purified cathepsin L1, Z-Leu-Arg-MCA fluorescence;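 active = average inhibition across replicates above the hit cutoff set in the earlier primary screen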
Target sequence (P07711 whole entry, looked up): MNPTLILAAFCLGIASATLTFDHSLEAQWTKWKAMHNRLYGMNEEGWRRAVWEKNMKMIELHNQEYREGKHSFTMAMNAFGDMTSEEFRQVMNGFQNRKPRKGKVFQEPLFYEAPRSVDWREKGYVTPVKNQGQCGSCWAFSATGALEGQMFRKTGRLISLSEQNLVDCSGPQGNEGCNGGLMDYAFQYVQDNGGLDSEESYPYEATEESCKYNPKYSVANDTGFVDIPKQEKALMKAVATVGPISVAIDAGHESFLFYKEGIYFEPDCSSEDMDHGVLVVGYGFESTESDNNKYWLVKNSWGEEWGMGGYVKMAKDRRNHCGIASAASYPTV
PfG6PD confirm = confirmation of Plasmodium falciparum G6PD inhibitors; shares compounds with PfG6PD inh; recombinant PfGluPho, NADPH-diaphorase-resazurin fluorescence; inhibition, % at 20 µM; hit rate 34% among 2,400; AID 504753;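 active = inhibition of at least 50% at 20 µM in any single replicate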
Diaphorase 10uM = diaphorase inhibition or oxidation at 10 uM NADPH; shares compounds with PfG6PD inh; diaphorase-coupled resazurin reduction, fluorescence, NADPH 10 uM; hit rate 39% among 820; inhibition, % at 20 µM;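 active = average inhibition reaching 50% or more with the compound at 20 µM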;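 note: resorufin red fluorescence formed as diaphorase reduces resazurin using NADPH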
Diaph ctr 30uM = diaphorase inhibition or oxidation at 30 uM NADPH; shares compounds with PfG6PD inh; Diaphorase/resazurin coupled assay, resorufin fluorescence; inhibition, % at 20 µM; hit rate 29% among 820;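 active = inhibition averaging 50% or more, tested at 20 µM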
PRMT1 confirm = confirmation of human PRMT1 inhibitors; shares compounds with PRMT1 FP inh; recombinant His-PRMT1, activity-based probe fluorescence polarization; inhibition, % at 2.79 µM; hit rate 42% among 3,300; AID 687036;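 active = mean inhibition across replicates above the hit cutoff derived for the earlier primary screen, cut at about 22% in these data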
Numbers stand for hits; – = inactive; · = not tested or not shown; ! = not confirmed by another sample. The list is not random: actives were taken first. Their share in the collection is about 3.3%.

SMILES | PfM18AAP inh-1 | UHRF1 MBD2 ctr | MBD2 inh | PRMT1 FP inh | PfG6PD inh | PfM18AAP inh-2 | CTSL1 counter | PRMT1 confirm | others
c1ccc(CSc2nnc(-c3ccco3)n2Cc2ccco2)cc1 | – | – | – | – | – | · | · | ·
CN1/C(=C/C(=O)c2cccs2)Sc2ccccc21 | 49.4 | – | – | 25.1 | · | – | – | –
COCCN(C(=S)Nc1c(C)cc(C)cc1C)C(C)c1cccnc1 (stereo not drawn) | 49.3 | – | – | 74.2 | 69.1 | – | – | 63.2 | PfG6PD confirm=–
O=C(O)CCC(=O)Nc1sc2c(c1C(=O)Nc1ccccc1)CCCCC2 | 36.8 | – | – | 37.5 | – | – | – | –
C[C@@H]1CN([C@@H](C)CO)C(=O)CCCn2nncc2CO[C@H]1CN(C)CC1CC1 | · | – | – | – | · | · | · | ·
COc1ccc2c(c1)S/C(=C\C(=O)c1ccncc1)N2C | 38.6 | – | – | 45.1 | – | – | – | –
O=C1c2ccccc2C(c2nnnn2Cc2ccccc2)N1CCc1ccccc1F (stereo not drawn) | · | – | – | – | · | · | · | ·
Nc1cc(=O)[nH]c(=S)n1-c1ccccc1 | – | – | – | – | – | · | · | ·
O=C(COC(=O)C1CC(=O)N(c2ccccc2)C1)c1ccccc1 (stereo not drawn) | – | – | – | – | – | · | · | ·
CC(NC(=O)CN1CCN(CC(=O)Nc2ccccc2Cl)CC1)c1ccc(Br)cc1 (stereo not drawn) | · | – | – | – | – | · | · | ·
Cc1nn(C)c(Sc2ccccc2N)c1[N+](=O)[O-] | 39 | – | – | 71 | 64 | – | – | 52 | PfG6PD confirm=–
COc1ccc(-n2c(SCC(=O)Nc3ccc(C)cc3)nc(O)c(Cc3ccccc3)c2=O)cc1 | – | – | – | – | – | · | · | ·
N#CCC(=O)N/N=C/c1ccc(Sc2nc3ccccc3s2)o1 | 41 | – | – | – | 68 | – | – | · | PfG6PD confirm=–
O=C1CSC(=S)N1/N=C/c1cccnc1 | 35 | – | – | 48 | – | – | – | –
Cc1ccc(S(=O)(=O)/N=C2/NC(=O)/C(=C\c3cc(Br)cc(Br)c3O)S2)cc1 | – | · | · | · | – | · | · | ·
CC(=O)Nc1ccc(NC(=O)Nc2cccc(Cl)c2)cc1 | – | – | – | – | – | · | · | ·
CC(=O)OCC1=C(C(=O)O)N2C(=O)[C@@H](NC(=O)CSc3ccncc3)[C@H]2SC1 | · | – | – | – | – | · | · | ·
O=C(Nn1c(O)c(C=C2N=c3ccccc3=N2)sc1=S)c1cccc(Cl)c1 | 54 | – | – | 39 | – | – | – | –
CC(C)C(c1nnnn1Cc1ccc(F)cc1)N1CCN(c2ccc(O)cc2)CC1 (stereo not drawn) | 32 | – | – | 28 | 64 | – | – | – | PfG6PD confirm=–
COCC1=C(C(=O)OC(C)OC(=O)OC(C)C)N2C(=O)[C@@H](NC(=O)/C(=N\OC)c3csc(N)n3)[C@H]2SC1 (stereo partly drawn) | · | – | – | – | – | · | · | ·
O=C(CSc1ccccc1C(=O)O)Nc1ccc2c(c1)OCO2 | · | – | – | – | – | · | · | ·
O=C1CSC(=S)N1/N=C/c1ccc2c(c1)OCCO2 | 34 | – | – | 27 | – | – | – | –
O=C(O)c1ccccc1NS(=O)(=O)c1cccc(-n2sc3ccccc3c2=O)c1 | 62 | – | – | 94 | 110 | 50 | – | 93 | PfG6PD confirm=105;Diaphorase 10uM=–;Diaph ctr 30uM=–
Oc1c(C=C2N=c3ccccc3=N2)sc(=S)n1-c1ccc(F)cc1 | 38 | – | – | 41! | – | – | – | –
O=C(CN1C(=O)/C(=C/c2ccco2)SC1=S)NC1CCS(=O)(=O)C1 (stereo not drawn) | 39 | 52 | – | 44 | – | – | – | 24
O=C(CSCc1c(F)cccc1Cl)NCCSCc1ccco1 | – | – | – | – | – | · | · | ·
CN1CCN(C(=O)c2sc(=S)n(-c3ccccc3)c2N)CC1 | 49 | – | – | 76 | 82 | – | – | 79 | PfG6PD confirm=83;Diaphorase 10uM=–;Diaph ctr 30uM=–
